These results are taken from the supplement of paper PMC12297408.

This experiment relates to Plasmodium falciparum NF54/iGP1_RE9H ulg8 stage V gametocytes. The experiment in a line: gametocyte viability (luciferase signal relative to DMSO control) (% of DMSO control); higher = less gametocytocidal activity, active = 50 or less. The settings on record: exposure time: 72 h. In a few lines:
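Gametocyte viability is reported relative to the average of DMSO vehicle wells on the same plate. The assay used day-12 stage V NF54/iGP1_RE9Hulg8 gametocytes at ~2.5% gametocytemia and 3% hematocrit, in 0.5% Albumax II medium, added to 96-well plates of compounds spotted in nanolitre volumes for final 10 µM or 1 µM, one well each. After 72 h at 37 °C, 90 µl was mixed with 10 µl D-luciferin (30 mg/ml), and luminescence was recorded with an IVIS Lumina II.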

Where a name gives a salt, the structure may show the parent alone. In all, about 1,300 compounds went through this assay and about 40 (3%) showed activity. Only a selection was taken, and actives are over-represented in it overall. A number with no mark means an inactive call.

Consider `CN1C[C@H](C(=O)N[C@]2(C)O[C@@]3(O)[C@@H]4CCCN4C(=O)[C@H](Cc4ccccc4)N3C2=O)C[C@@H]2c3cccc4[nH]cc(c34)C[C@H]21` [Dihydroergotamine tartrate], for which the gametocyte viability (concentration: 1 µM) is 66.8 and the gametocyte viability (concentration: 10 µM) is 42.4 (active).

As for `CN(C)[C@@H]1C(=O)C(C(N)=O)=C(O)[C@@]2(O)C(=O)C3=C(O)c4c(O)ccc(Cl)c4[C@@](C)(O)[C@H]3C[C@@H]12` [Chlortetracycline hydrochloride], the gametocyte viability (concentration: 1 µM) is 88.2 and the gametocyte viability (concentration: 10 µM) was 88.7.

Turning to `C[C@]12COC(=O)C[C@@H]1CC[C@@H]1[C@@H]2CC[C@@]2(C)[C@H]1CC[C@]2(C)O` [Oxandrolone], the gametocyte viability was 81.4 (concentration: 1 µM) and 78.9 (concentration: 10 µM).

`CCCN1C[C@H](CSC)C[C@@H]2c3cccc4[nH]cc(c34)C[C@H]21` [Pergolide mesylate]: the gametocyte viability was 78.2 (concentration: 1 µM) and 82.3 (concentration: 10 µM).

`C(#CCN1CCCC1)CN1CCCC1` [Tremorine dihydrochloride]: the gametocyte viability was 91.5 (concentration: 1 µM) and 94.7 (concentration: 10 µM).

For `Fc1ccc(C(OCCN2CCN(CCCc3ccccc3)CC2)c2ccc(F)cc2)cc1`, the gametocyte viability (concentration: 1 µM) was 81.5 and the gametocyte viability (concentration: 10 µM) is 86.

For the molecule `CC(C)C[C@H]1C(=O)N2CCC[C@H]2[C@]2(O)O[C@](NC(=O)[C@@H]3C=C4c5cccc6[nH]c(Br)c(c56)C[C@H]4N(C)C3)(C(C)C)C(=O)N12` [Bromocryptine mesylate], the gametocyte viability is, setting by setting: (concentration: 1 µM) 84.2; (concentration: 10 µM) 66.9.

For the molecule `CCC1(c2cccc(O)c2)CCCCN(C)C1` (stereo not given) [Meptazinol hydrochloride], the gametocyte viability is 83 (concentration: 1 µM) and 81.4 (concentration: 10 µM).

As to `CCNCC(O)c1cccc(O)c1` (stereo not given) [Etilefrine hydrochloride], the gametocyte viability (concentration: 1 µM) is 87.9 and the gametocyte viability (concentration: 10 µM) was 90.2.

For `CN1[C@@H]2CC[C@H]1C[C@@H](OC1c3ccccc3CCc3ccccc31)C2` [Deptropine citrate], the gametocyte viability is, setting by setting: (concentration: 1 µM) 99.2; (concentration: 10 µM) 86.5.

With `CC[C@@]1([C@@H]2O[C@@H]([C@H]3O[C@@](O)(CO)[C@H](C)C[C@@H]3C)C[C@@H]2C)CC[C@H]([C@]2(C)CC[C@]3(C[C@H](O)[C@@H](C)[C@@H]([C@@H](C)[C@@H](OC)[C@H](C)C(=O)O)O3)O2)O1` [Monensin sodium salt], the gametocyte viability is, setting by setting: (concentration: 1 µM) 28.8 (active); (concentration: 10 µM) 0.676 (active).

With `C[C@]12CCC(=O)C=C1C=C[C@@H]1[C@@H]2CC[C@@]2(C)[C@H]1CC[C@@]2(O)CCC(=O)O` [Canrenoic acid potassium salt], the gametocyte viability is 83.5 (concentration: 1 µM) and 82.3 (concentration: 10 µM).

For the molecule `CC[C@@H](C(N)=O)N1CCCC1=O` [Levetiracetam], the gametocyte viability was 83.8 (concentration: 1 µM) and 85.3 (concentration: 10 µM).

As to `C=CC[C@]1(O)CC[C@H]2[C@@H]3CCC4=CC(=O)CCC4=C3C=C[C@@]21C` [Altrenogest], the gametocyte viability by setting is: (concentration: 1 µM) 56.8; (concentration: 10 µM) 33.1 (active).

Consider `CCCCCC[C@H]1C(=O)O[C@H](C)[C@H](NC(=O)c2cccc(NC=O)c2O)C(=O)O[C@@H](C)[C@@H]1OC(=O)CC(C)C` [Antimycin A], for which the gametocyte viability runs as follows: (concentration: 1 µM) 86.4; (concentration: 10 µM) 94.3.

Turning to `CNC(=O)Oc1ccc2c(c1)[C@]1(C)CCN(C)[C@@H]1N2C` [Eserine sulfate, physostigmine sulfate], the gametocyte viability was 83.4 (concentration: 1 µM) and 79 (concentration: 10 µM).

As to `COc1ccc(CCN2CCC(Nc3nc4ccccc4n3Cc3ccc(F)cc3)CC2)cc1` [Astemizole], the gametocyte viability was 92.7 (concentration: 1 µM) and 36.4 (active) (concentration: 10 µM).

For the molecule `CN1[C@@H]2CC[C@H]1C[C@@H](OC(=O)[C@H](CO)c1ccccc1)C2` [Hyoscyamine (L)], the gametocyte viability is, setting by setting: (concentration: 1 µM) 86.7; (concentration: 10 µM) 91.7.

Turning to `O[C@@H]1CCCC[C@H]1N1CCC(c2ccccc2)CC1` [L(-)-vesamicol hydrochloride], the gametocyte viability (concentration: 1 µM) was 91.8 and the gametocyte viability (concentration: 10 µM) is 84.9.

Turning to `C[N+]1([O-])[C@@H]2C[C@@H](OC(=O)[C@H](CO)c3ccccc3)C[C@H]1[C@@H]1O[C@@H]12` (stereo not given in full) [Scopolamin-N-oxide hydrobromide], the gametocyte viability by setting is: (concentration: 1 µM) 91.5; (concentration: 10 µM) 94.5.

As to `CCN[C@@H](C)Cc1cccc(C(F)(F)F)c1` [Dexfenfluramine hydrochloride], the gametocyte viability is, setting by setting: (concentration: 1 µM) 95.2; (concentration: 10 µM) 90.6.

On to `CN1CCC2(C)c3cc(O)ccc3N(C)C12` (single isomer, unassigned; (-)) [(-)-Eseroline fumarate salt], for which the gametocyte viability (concentration: 1 µM) is 74.2 and the gametocyte viability (concentration: 10 µM) was 44.8 (active).

Regarding `C[C@@H]1O[C@@H](O[C@@H]2C=C3CC[C@@H]4[C@H](CC[C@]5(C)[C@@H](c6ccc(=O)oc6)CC[C@]45O)[C@@]3(C)CC2)[C@H](O)[C@H](O)[C@H]1O` [Proscillaridin A], the gametocyte viability is, setting by setting: (concentration: 1 µM) 81.2; (concentration: 10 µM) 76.2.

`C#C[C@]1(O)CC[C@H]2[C@@H]3CCC4=CC(=O)CCC4=C3C=C[C@@]21CC` [Gestrinone]: the gametocyte viability is 86.6 (concentration: 1 µM) and 74.2 (concentration: 10 µM).

With `C[C@]12CC[C@H](O)C[C@H]1CC[C@@H]1[C@@H]2C[C@@H](O)[C@]2(C)[C@@H](C3=CC(=O)OC3)CC[C@]12O` [Digoxigenin], the gametocyte viability was 74.9 (concentration: 1 µM) and 72.3 (concentration: 10 µM).
